Laboratory results as given in PubChem BioAssay AID1159580 (chemical genetic matrix, 2015).
The whole screen tested about 5,500 compounds, of which about 2,000 (36%) were called active. About 18% were inconclusive and are not listed. Cut-off read from the data, not from the text of the source: active = normalized growth mostly below about 0.91 (no sharp cut-off); inconclusive = no clear call, values can overlap the other calls; inactive = mostly above about 0.92. The list shows a part of the results.

Assay: chemical genetic growth profiling, strain panel (AID 1159580);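 note: tested at 20 µM; growth read once vehicle control cultures reached saturation at 30 °C; 1 = growth at the plate median or of vehicle wells; lower values mean less growth of the strain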
Conditions: growth OD

Measured: normalized growth

CC(=O)Oc1ccc2c(c1)CCC1C2CC[C@]2(C)C(=O)CCC12 (stereo not given in full)
inactive: S. cerevisiae deletion strains, locus YJR043C, strain POL32, active compounds read low 0.982 | S. cerevisiae deletion strains, locus YJR066W, strain TOR1, active compounds read low 0.895 | S. cerevisiae deletion strains, locus YKL009W, strain mrt4, active compounds read low 0.972 | S. cerevisiae deletion strains, locus YKL068W, active compounds read low 1.02 | S. cerevisiae deletion strains, locus YKL085W, strain MDH1 (second series), active compounds read low 1 | S. cerevisiae deletion strains, locus YKL085W, strain MDH1, active compounds read low 1 | S. cerevisiae deletion strains, locus YKL160W, strain elf1, active compounds read low 0.986 | S. cerevisiae deletion strains, locus YKL190W, strain CNB1, active compounds read low 1 | S. cerevisiae deletion strains, locus YKR001C, strain vps1, active compounds read low 1.01 | S. cerevisiae deletion strains, locus YKR026C, strain gcn3, active compounds read low 0.984 | S. cerevisiae deletion strains, locus YKR091W, strain srl3, active compounds read low 0.985 | S. cerevisiae deletion strains, locus YLL001W, strain dnm1, active compounds read low 0.964 | S. cerevisiae deletion strains, locus YLL026W, active compounds read low 0.988 | S. cerevisiae deletion strains, locus YLL041C, strain sdh2, active compounds read low 0.983 | S. cerevisiae deletion strains, locus YLR027C, strain aat2, active compounds read low 0.983 | S. cerevisiae deletion strains, locus YLR039C, strain RIC1, active compounds read low 0.725 | S. cerevisiae deletion strains, locus YLR058C, strain SHM2, active compounds read low 0.987 | S. cerevisiae deletion strains, locus YLR102C, strain apc9, active compounds read low 1.02 | S. cerevisiae deletion strains, locus YLR113W, strain HOG1, active compounds read low 0.991 | S. cerevisiae deletion strains, locus YLR221C, strain rsa3, active compounds read low 0.991 | S. cerevisiae deletion strains, locus YLR258W, strain gsy2, active compounds read low 0.985 | S. cerevisiae deletion strains, locus YLR262C, strain YPT6, active compounds read low 0.623 | S. cerevisiae deletion strains, locus YLR268W, strain sec22, active compounds read low 1.01 | S. cerevisiae deletion strains, locus YLR320W, strain mms22, active compounds read low 0.983 | S. cerevisiae deletion strains, locus YLR330W, strain CHS5, active compounds read low 1 | S. cerevisiae deletion strains, locus YLR342W, strain FKS1 (second series), active compounds read low 0.959 | S. cerevisiae deletion strains, locus YLR342W, strain FKS1, active compounds read low 0.965 | S. cerevisiae deletion strains, locus YLR357W, strain rsc2, active compounds read low 0.981 | S. cerevisiae deletion strains, locus YLR370C, strain arc18, active compounds read low 0.975 | S. cerevisiae deletion strains, locus YLR371W, strain rom2, active compounds read low 1.02 | S. cerevisiae deletion strains, locus YLR384C, strain iki3, active compounds read low 0.961 | S. cerevisiae deletion strains, locus YLR418C, strain cdc73, active compounds read low 0.966 | S. cerevisiae deletion strains, locus YML016C, strain PPZ1, active compounds read low 1 | S. cerevisiae deletion strains, locus YML032C, strain rad52, active compounds read low 0.997 | S. cerevisiae deletion strains, locus YML120C, strain ndi1, active compounds read low 0.986 | S. cerevisiae deletion strains, locus YML124C, strain tub3, active compounds read low 1.02 | S. cerevisiae deletion strains, locus YMR058W, strain fet3, active compounds read low 0.96 | S. cerevisiae deletion strains, locus YMR078C, strain ctf18, active compounds read low 0.999 | S. cerevisiae deletion strains, locus YMR125W, strain sto1, active compounds read low 0.992 | S. cerevisiae deletion strains, locus YMR129W, active compounds read low 0.987 | S. cerevisiae deletion strains, locus YMR205C, strain PFK2, active compounds read low 0.947 | S. cerevisiae deletion strains, locus YMR223W, strain ubp8, active compounds read low 0.996 | S. cerevisiae deletion strains, locus YMR231W, strain pep5, active compounds read low 0.964 | S. cerevisiae deletion strains, locus YMR307W, strain GAS1, active compounds read low 1.07 | S. cerevisiae deletion strains, locus YNL067W, strain RPL9B, active compounds read low 0.956 | S. cerevisiae deletion strains, locus YNL071W, strain lat1, active compounds read low 0.994 | S. cerevisiae deletion strains, locus YNL128W, strain TEP1, active compounds read low 1.02 | S. cerevisiae deletion strains, locus YNL183C, strain NPR1, active compounds read low 0.894 | S. cerevisiae deletion strains, locus YNL209W, strain ssb2, active compounds read low 0.982 | S. cerevisiae deletion strains, locus YNL233W, strain BNI4, active compounds read low 0.949 | S. cerevisiae deletion strains, locus YNL248C, strain rpa49, active compounds read low 1 | S. cerevisiae deletion strains, locus YNL250W, strain rad50, active compounds read low 1.01 | S. cerevisiae deletion strains, locus YNL271C, strain bni1, active compounds read low 1.02 | S. cerevisiae deletion strains, locus YNL298W, strain CLA4, active compounds read low 0.962 | S. cerevisiae deletion strains, locus YNL307C, strain MCK1, active compounds read low 1.01 | S. cerevisiae deletion strains, locus YNL322C, strain KRE1 (second series), active compounds read low 0.967 | S. cerevisiae deletion strains, locus YNL322C, strain KRE1, active compounds read low 1 | S. cerevisiae deletion strains, locus YNR049C, strain mso1, active compounds read low 0.992 | S. cerevisiae deletion strains, locus YNR052C, strain pop2, active compounds read low 0.996 | S. cerevisiae deletion strains, locus YOL006C, strain TOP1, active compounds read low 0.719 | S. cerevisiae deletion strains, locus YOL012C, strain htz1 1.64 | S. cerevisiae deletion strains, locus YOL147C, strain pex11, active compounds read low 1.01 | S. cerevisiae deletion strains, locus YOR001W, strain rrp6, active compounds read low 0.972 | S. cerevisiae deletion strains, locus YOR061W, strain CKA2, active compounds read low 1 | S. cerevisiae deletion strains, locus YOR069W, strain VPS5, active compounds read low 1.01 | S. cerevisiae deletion strains, locus YOR070C, strain gyp1, active compounds read low 0.988 | S. cerevisiae deletion strains, locus YOR080W, strain dia2, active compounds read low 0.983 | S. cerevisiae deletion strains, locus YOR083W, strain WHI5, active compounds read low 0.976 | S. cerevisiae deletion strains, locus YOR106W, strain vam3, active compounds read low 0.968 | S. cerevisiae deletion strains, locus YOR136W, strain idh2, active compounds read low 1.01 | S. cerevisiae deletion strains, locus YOR144C, strain elg1, active compounds read low 1.01 | S. cerevisiae deletion strains, locus YOR231W, strain MKK1, active compounds read low 0.928 | S. cerevisiae deletion strains, locus YOR265W, strain rbl2, active compounds read low 0.989 | S. cerevisiae deletion strains, locus YOR270C, strain vph1, active compounds read low 0.975 | S. cerevisiae deletion strains, locus YOR290C, strain snf2, active compounds read low 0.998 | S. cerevisiae deletion strains, locus YOR316C, strain cot1, active compounds read low 1.03 | S. cerevisiae deletion strains, locus YPL051W, strain arl3, active compounds read low 0.979 | S. cerevisiae deletion strains, locus YPL078C, strain atp4, active compounds read low 0.959 | S. cerevisiae deletion strains, locus YPL106C, strain sse1, active compounds read low 1.02 | S. cerevisiae deletion strains, locus YPL240C, strain hsp82, active compounds read low 0.969 | S. cerevisiae deletion strains, locus YPL241C, strain CIN2, active compounds read low 1.01 | S. cerevisiae deletion strains, locus YPL256C, strain CLN2, active compounds read low 0.945 | S. cerevisiae deletion strains, locus YPR119W, strain clb2, active compounds read low 1.01 | S. cerevisiae deletion strains, locus YPR141C, strain kar3, active compounds read low 1.02 | S. cerevisiae deletion strains, locus YPR163C, strain tif3, active compounds read low 1.03 | S. cerevisiae deletion strains, locus YPR167C, strain met16, active compounds read low 1.02 | S. cerevisiae deletion strains, strain wtn01, active compounds read low 0.997 | S. cerevisiae strains, strain wild type, active compounds read low 0.993
active: S. cerevisiae deletion strains, locus YLR262C, strain YPT6 (second series), active compounds read low 0.689 | S. cerevisiae deletion strains, locus YOR184W, strain ser1, active compounds read low 0.86
